Results on 1 sequence are retold here after PMC7862700, “An all-to-all approach to the identification of sequence-specific readers for epigenetic DNA modifications on cytosine”.

What all share (assay): DAPPL (digital affinity profiling via proximity ligation, sequencing); 10 mM Tris-HCl pH 7.5, 50 mM NaCl, 1 mM DTT, 4% glycerol, room temperature, 30 min; GST-TFs on glutathione beads, 16-mer random dsDNA library, 0.1% formaldehyde crosslink after washing; high values mean tight binding
One test concerns the target T1, FEV (Homo sapiens, UniProt Q99581 1-238).
T1 sequence: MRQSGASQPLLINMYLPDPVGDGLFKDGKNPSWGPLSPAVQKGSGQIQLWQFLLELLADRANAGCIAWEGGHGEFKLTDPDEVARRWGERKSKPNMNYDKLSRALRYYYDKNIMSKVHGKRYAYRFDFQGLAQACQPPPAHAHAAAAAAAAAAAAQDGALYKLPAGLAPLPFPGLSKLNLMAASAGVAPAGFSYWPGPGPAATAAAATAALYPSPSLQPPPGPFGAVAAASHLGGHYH
The conditions noted are these: protein: recombinant; tags: N-terminal GST; dsDNA, one strand shown. The essentials:
(§1)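 In yeast, human transcription factors were expressed with a GST fusion, then pulled down on glutathione beads and given DNA barcodes. Pooled with a tag-only sample, they were exposed to 200 nmole of a 16-mer random double-stranded DNA library (Tris/NaCl/DTT/glycerol buffer, room temperature, 30 min), washed, crosslinked with 0.1% formaldehyde, proximity-ligated using BsaI/T4 ligase for 1 h at 37 °C, PCR-amplified and read on an Illumina NextSeq500. Each hexamer's frequency of reads for a factor, divided by the matching frequency for the tag-only sample, gives the binding signal.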

The target in another test is ETV5 (Homo sapiens, UniProt P41161 1-510). The conditions noted are these: protein: recombinant; tags: N-terminal GST; dsDNA, one strand shown. The essentials:
as §1

The target of another test is HSF1 (Homo sapiens, UniProt Q00613 1-529). To be noted: protein: recombinant; tags: N-terminal GST; chain copies: 3; dsDNA, one strand shown. The essentials:
as §1

For a further test, the target named is T2, SPIC (Homo sapiens, UniProt Q8N5J4 1-248).
T2 sequence: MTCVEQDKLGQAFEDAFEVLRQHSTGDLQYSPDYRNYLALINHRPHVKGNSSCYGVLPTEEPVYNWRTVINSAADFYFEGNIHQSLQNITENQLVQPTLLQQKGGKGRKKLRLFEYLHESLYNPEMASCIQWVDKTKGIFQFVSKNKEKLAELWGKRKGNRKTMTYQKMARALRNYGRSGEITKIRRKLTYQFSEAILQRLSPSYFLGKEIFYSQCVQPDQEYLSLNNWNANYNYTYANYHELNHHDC
The conditions noted are these: protein: recombinant; tags: N-terminal GST; dsDNA, one strand shown. The essentials: as §1

Another test deals with ELF4 (Homo sapiens, UniProt Q99607 1-663). To be noted: protein: recombinant; tags: N-terminal GST; dsDNA, one strand shown. The essentials:
as §1

The next test addresses T3, ELK4 (Homo sapiens, UniProt P28324-2 1-405).
T3 sequence: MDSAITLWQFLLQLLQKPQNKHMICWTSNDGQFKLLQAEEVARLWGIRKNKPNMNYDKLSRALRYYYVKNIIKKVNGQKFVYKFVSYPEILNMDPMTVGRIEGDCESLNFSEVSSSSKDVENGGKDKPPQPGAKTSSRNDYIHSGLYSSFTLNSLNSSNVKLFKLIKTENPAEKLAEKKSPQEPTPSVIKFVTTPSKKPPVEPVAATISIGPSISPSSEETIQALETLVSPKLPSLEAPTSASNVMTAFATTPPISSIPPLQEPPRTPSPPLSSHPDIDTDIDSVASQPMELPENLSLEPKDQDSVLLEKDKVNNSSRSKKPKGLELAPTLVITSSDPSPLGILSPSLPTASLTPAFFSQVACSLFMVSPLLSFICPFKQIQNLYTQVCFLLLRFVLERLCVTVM
The conditions noted are these: protein: recombinant; tags: N-terminal GST; dsDNA, one strand shown. The essentials: as §1

In a further test the target is T4, ETV2 (Homo sapiens, UniProt O00321 1-342).
T4 sequence: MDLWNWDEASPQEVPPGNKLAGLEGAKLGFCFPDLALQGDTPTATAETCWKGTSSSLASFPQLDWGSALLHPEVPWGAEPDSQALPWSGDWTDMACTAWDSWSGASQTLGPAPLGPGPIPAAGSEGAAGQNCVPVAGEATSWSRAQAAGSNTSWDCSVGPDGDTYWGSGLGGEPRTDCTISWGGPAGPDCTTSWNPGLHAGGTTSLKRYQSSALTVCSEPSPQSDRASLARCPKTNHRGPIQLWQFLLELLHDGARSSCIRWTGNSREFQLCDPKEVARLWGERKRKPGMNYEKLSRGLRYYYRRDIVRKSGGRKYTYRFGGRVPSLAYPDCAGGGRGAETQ
To be noted: protein: recombinant; tags: N-terminal GST; dsDNA, one strand shown. The essentials:
as §1

For the next test, the target named is T5, ELF3 (Homo sapiens, UniProt P78545 1-371).
T5 sequence: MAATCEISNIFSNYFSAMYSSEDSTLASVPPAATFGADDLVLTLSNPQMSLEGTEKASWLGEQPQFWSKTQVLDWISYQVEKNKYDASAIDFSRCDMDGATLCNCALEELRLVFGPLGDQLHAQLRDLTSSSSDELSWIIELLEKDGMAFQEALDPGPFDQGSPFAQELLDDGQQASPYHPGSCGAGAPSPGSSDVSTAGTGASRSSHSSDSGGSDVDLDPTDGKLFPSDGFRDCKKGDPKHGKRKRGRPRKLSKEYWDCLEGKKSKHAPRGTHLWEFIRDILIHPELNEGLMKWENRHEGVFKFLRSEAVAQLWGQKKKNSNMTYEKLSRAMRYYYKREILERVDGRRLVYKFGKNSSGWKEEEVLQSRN
To be noted: protein: recombinant; tags: N-terminal GST; dsDNA, one strand shown. The essentials: as §1

The target in the next test is CRX (Homo sapiens, UniProt O43186 1-299). To be noted: protein: recombinant; tags: N-terminal GST; dsDNA, one strand shown. The essentials: as §1
Sequence of CRX (O43186 whole entry): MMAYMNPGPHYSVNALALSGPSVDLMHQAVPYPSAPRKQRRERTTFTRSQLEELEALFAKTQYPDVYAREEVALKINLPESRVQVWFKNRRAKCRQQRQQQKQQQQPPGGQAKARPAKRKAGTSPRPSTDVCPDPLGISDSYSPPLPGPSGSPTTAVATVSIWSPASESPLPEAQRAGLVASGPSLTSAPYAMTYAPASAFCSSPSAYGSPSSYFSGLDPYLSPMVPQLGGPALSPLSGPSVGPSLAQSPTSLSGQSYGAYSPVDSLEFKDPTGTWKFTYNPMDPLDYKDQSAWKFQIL
The target in the next test is ETV1 (Homo sapiens, UniProt P50549 1-477). To be noted: protein: recombinant; tags: N-terminal GST; dsDNA, one strand shown. The essentials:
as §1

The next test deals with T6, ERF (Homo sapiens, UniProt P50548 1-548).
T6 sequence: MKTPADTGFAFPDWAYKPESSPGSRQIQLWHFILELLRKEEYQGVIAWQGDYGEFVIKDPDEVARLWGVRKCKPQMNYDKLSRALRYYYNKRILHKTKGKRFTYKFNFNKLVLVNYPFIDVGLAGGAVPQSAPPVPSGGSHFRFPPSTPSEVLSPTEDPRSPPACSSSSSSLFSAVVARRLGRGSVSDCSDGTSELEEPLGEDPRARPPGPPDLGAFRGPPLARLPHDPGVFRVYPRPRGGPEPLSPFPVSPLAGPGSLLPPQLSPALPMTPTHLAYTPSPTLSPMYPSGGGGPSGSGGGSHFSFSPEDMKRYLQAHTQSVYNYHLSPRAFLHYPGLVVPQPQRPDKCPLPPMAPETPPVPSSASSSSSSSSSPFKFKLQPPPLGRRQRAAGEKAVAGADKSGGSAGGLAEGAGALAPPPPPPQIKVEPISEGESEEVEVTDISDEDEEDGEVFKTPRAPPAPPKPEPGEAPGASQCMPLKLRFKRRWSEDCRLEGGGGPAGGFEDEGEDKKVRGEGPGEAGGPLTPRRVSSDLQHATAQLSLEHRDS
The conditions noted are these: protein: recombinant; tags: N-terminal GST; dsDNA, one strand shown. The essentials: as §1

For another test, the target named is T7, ETV3L (Homo sapiens, UniProt Q6ZN32 1-361).
T7 sequence: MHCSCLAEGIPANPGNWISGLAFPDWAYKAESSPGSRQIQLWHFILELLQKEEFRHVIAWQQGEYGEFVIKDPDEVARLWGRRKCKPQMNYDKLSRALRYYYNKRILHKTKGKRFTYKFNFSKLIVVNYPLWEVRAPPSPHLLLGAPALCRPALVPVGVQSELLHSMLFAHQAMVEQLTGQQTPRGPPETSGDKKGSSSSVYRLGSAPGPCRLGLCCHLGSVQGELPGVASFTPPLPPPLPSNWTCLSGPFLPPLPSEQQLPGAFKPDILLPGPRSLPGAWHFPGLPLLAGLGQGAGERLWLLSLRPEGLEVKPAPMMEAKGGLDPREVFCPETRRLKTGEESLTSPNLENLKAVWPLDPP
To be noted: protein: recombinant; tags: N-terminal GST; dsDNA, one strand shown. The essentials:
as §1

For another test, the target named is T8, ETS2 (Homo sapiens, UniProt P15036 1-469).
T8 sequence: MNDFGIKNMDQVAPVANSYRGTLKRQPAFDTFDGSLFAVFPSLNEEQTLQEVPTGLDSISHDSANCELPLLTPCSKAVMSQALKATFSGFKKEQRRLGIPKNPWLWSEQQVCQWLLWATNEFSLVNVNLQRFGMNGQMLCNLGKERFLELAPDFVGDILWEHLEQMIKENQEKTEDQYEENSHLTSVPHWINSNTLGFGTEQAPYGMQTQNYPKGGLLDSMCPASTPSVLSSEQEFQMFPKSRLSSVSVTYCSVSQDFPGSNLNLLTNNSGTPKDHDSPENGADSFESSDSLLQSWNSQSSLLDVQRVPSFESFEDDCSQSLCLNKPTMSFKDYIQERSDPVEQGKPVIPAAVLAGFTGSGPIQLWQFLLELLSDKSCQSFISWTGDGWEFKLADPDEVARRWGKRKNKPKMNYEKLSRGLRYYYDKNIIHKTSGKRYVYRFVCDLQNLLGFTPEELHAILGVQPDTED
The conditions noted are these: protein: recombinant; tags: N-terminal GST; dsDNA, one strand shown. The essentials: as §1

Another test concerns the target T9, SPDEF (Homo sapiens, UniProt O95238 1-335).
T9 sequence: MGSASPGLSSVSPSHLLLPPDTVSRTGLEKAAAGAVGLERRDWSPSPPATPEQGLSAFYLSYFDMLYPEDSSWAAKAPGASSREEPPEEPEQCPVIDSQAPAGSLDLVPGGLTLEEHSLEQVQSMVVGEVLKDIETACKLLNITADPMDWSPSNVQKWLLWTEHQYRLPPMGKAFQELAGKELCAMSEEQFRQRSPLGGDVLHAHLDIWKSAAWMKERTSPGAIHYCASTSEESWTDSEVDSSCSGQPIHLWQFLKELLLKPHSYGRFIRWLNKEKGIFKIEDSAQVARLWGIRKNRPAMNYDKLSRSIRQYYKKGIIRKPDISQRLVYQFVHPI
The conditions noted are these: protein: recombinant; tags: N-terminal GST; dsDNA, one strand shown. The essentials:
as §1

The next test has as its target T10, ETV7 (Homo sapiens, UniProt Q9Y603 1-341).
T10 sequence: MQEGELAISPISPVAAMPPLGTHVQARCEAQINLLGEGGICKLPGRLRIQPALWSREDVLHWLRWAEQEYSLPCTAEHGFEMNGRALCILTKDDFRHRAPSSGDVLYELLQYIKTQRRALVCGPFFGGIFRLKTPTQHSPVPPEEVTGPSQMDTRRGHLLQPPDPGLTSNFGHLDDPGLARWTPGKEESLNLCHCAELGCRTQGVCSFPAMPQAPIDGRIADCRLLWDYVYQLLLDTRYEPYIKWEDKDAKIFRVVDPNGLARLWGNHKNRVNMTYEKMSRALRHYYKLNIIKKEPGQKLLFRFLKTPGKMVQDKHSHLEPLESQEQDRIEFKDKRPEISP
To be noted: protein: recombinant; tags: N-terminal GST; dsDNA, one strand shown. The essentials:
as §1

The target of another test is T11, ELF5 (Homo sapiens, UniProt Q9UKW6-2 1-255).
T11 sequence: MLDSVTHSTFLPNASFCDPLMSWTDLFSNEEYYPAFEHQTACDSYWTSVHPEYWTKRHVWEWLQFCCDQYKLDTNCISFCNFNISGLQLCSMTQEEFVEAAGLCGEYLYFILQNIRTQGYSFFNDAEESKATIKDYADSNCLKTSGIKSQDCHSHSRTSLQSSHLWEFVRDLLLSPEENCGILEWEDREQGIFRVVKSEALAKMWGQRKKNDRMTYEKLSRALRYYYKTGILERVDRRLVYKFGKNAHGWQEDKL
The conditions noted are these: protein: recombinant; tags: N-terminal GST; dsDNA, one strand shown. The essentials:
as §1

For a further test, the target named is T12, ETV3 (Homo sapiens, UniProt P41162-2 1-143).
T12 sequence: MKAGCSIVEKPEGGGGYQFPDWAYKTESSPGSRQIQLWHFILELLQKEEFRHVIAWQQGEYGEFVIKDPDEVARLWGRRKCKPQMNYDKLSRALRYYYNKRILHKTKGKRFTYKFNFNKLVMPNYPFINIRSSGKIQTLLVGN
To be noted: protein: recombinant; tags: N-terminal GST; dsDNA, one strand shown. The essentials: as §1

For another test, the target named is ETV6 (Homo sapiens, UniProt P41212 1-452). To be noted: protein: recombinant; tags: N-terminal GST; dsDNA, one strand shown. The essentials: as §1
Sequence of ETV6 (P41212 whole entry): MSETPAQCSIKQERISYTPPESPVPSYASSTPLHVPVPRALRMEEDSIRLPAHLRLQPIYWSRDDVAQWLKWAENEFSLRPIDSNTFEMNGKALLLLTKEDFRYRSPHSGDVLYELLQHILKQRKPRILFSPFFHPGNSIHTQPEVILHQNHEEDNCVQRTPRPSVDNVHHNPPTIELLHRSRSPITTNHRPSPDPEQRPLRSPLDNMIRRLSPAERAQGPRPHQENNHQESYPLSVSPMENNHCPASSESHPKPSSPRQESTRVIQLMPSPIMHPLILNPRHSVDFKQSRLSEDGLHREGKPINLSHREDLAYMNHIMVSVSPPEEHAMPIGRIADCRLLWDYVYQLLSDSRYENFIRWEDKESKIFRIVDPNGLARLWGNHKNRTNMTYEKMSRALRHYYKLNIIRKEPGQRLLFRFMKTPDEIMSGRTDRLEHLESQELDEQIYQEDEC

Sequence of ELF4 (Q99607 whole entry): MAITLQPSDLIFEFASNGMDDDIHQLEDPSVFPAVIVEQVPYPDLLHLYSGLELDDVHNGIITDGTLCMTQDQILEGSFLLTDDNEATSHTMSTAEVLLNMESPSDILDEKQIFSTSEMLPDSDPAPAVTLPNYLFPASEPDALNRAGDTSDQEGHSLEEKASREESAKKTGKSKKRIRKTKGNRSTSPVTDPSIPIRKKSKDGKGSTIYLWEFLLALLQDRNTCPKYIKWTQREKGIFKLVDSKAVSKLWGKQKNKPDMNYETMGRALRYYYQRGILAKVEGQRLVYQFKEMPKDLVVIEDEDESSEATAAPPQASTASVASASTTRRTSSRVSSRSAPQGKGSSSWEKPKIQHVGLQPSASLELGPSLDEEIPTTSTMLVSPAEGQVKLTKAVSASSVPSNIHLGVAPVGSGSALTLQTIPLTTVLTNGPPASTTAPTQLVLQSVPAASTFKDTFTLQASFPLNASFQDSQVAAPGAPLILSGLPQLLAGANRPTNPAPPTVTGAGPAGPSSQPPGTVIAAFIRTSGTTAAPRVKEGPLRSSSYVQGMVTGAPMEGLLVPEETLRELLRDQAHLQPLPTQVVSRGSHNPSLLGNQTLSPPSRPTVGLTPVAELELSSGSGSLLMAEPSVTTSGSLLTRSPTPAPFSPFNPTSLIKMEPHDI
Sequence of HSF1 (Q00613 whole entry): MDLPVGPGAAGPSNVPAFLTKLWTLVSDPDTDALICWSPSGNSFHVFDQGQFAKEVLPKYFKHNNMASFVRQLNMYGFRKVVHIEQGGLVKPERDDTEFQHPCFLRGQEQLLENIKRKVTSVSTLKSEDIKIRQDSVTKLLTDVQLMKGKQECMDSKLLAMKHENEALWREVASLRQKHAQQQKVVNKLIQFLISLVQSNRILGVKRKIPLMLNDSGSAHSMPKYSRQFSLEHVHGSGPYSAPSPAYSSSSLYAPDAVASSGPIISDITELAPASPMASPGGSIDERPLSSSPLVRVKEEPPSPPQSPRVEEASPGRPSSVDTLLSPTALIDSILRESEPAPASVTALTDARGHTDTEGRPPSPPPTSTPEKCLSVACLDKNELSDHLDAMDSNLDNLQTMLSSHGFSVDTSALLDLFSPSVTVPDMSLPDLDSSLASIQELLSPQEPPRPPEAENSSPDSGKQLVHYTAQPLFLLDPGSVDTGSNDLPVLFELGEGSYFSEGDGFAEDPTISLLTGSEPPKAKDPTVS
Sequence of ETV5 (P41161 whole entry): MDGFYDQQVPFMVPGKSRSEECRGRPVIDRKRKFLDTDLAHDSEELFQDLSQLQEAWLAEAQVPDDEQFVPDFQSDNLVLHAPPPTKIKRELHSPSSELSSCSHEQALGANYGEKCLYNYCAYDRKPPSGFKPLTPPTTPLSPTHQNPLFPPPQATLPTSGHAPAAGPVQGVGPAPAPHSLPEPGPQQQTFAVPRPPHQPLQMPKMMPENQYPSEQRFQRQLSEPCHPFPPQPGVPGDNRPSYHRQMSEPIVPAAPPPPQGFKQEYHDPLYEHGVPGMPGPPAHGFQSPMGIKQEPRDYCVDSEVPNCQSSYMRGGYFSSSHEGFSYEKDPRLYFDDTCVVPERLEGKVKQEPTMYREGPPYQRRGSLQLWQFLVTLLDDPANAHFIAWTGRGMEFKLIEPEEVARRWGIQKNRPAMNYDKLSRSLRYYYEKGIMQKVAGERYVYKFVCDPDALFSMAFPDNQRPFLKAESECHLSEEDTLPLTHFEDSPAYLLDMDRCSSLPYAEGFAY
Sequence of ETV1 (P50549 whole entry): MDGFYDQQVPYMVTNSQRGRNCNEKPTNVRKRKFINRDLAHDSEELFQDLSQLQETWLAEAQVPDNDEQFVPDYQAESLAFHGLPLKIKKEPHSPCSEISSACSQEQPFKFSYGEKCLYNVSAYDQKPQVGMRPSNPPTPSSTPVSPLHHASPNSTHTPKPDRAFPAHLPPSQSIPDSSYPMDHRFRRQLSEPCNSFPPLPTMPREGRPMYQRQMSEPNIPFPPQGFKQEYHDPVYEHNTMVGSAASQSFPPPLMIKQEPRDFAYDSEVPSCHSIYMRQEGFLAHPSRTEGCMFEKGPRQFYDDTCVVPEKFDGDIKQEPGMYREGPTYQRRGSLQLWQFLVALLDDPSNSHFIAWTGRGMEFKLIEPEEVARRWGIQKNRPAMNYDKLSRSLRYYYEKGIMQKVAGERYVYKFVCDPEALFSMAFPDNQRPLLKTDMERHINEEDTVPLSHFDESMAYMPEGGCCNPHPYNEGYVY

With ACAAAT, the binding signal in the test with FEV was 1.16 fold enrichment (6-mer frequency, TF over GST control); in the test with ETV5, 1.16 fold enrichment (6-mer frequency, TF over GST control); in the test with HSF1, 1.17 fold enrichment (6-mer frequency, TF over GST control); with SPIC, 1.12 fold enrichment (6-mer frequency, TF over GST control); with ELF4 it was 1.18 fold enrichment (6-mer frequency, TF over GST control); with ELK4, 1.04 fold enrichment (6-mer frequency, TF over GST control). Further, the binding signal is 1.16 fold enrichment (6-mer frequency, TF over GST control) with ETV2; 1.22 fold enrichment (6-mer frequency, TF over GST control) with ELF3; 1.29 fold enrichment (6-mer frequency, TF over GST control) with CRX; 1.15 fold enrichment (6-mer frequency, TF over GST control) with ETV1; 1.3 fold enrichment (6-mer frequency, TF over GST control) with ERF; 1.15 fold enrichment (6-mer frequency, TF over GST control) with ETV3L. The binding signal was 1.16 fold enrichment (6-mer frequency, TF over GST control) with ETS2; 1.1 fold enrichment (6-mer frequency, TF over GST control) with SPDEF; 1.14 fold enrichment (6-mer frequency, TF over GST control) with ETV7; 1.13 fold enrichment (6-mer frequency, TF over GST control) with ELF5; 1.1 fold enrichment (6-mer frequency, TF over GST control) in the test with ETV3; 1.17 fold enrichment (6-mer frequency, TF over GST control) in the test with ETV6.
